Experimental data taken from PubChem BioAssay (NCATS).
Where “and” joins values, the source holds several entries; their conditions need not be identical. Equal entries are not always repeated. Results filed as inconclusive are left out. Unmarked numbers belong to inactive results. Calls of active or inactive are those of the source. The call rests on the fitted dose curve; in most records, active means well fitted cell-killing curve with a large enough effect; inconclusive means small, poorly fitted or top-dose-only effect, or effect the other way; inactive means no such curve, though single readings can be large or run the other way.

experiment: Viability qHTS for spleen associated tyrosine kinase inhibitor (SYKi) naive MV4-11 cells (AID 1963823); conditions: MV4-11 AML viability, CellTiter-Glo luminescence, 72 h; series mostly up to 45 µM; viability (% of control): at the top concentration; further: nearly all actives have a fitted effect of over 40% in size
From the text: Department of Medicine, Hematology/Oncology
University Hospital Frankfurt, Germany.
Trials have shown promising clinical activity of the selective SYK inhibitor entospletinib in patients with high expressing HOXA9/MEIS1 acute leukemias. As the development of resistance mechanisms is a common problem in the use of targeted drugs, we performed a chemical library screen to identify drug sensitivities in SYK inhibitor resistant AML cells. […] Glucocorticoids are potent immunosuppressants which work in part by inhibiting the transcription of cytokine genes.
Described herein is a viability screen to look for activity in the SYK inhibitor naive cell line against four NCATS compound libraries (MIPE 5.0, NPC, NPACT, and Kinase) totaling 11372 compounds. Active hits were reacquired for confirmation and further secondary assay testing.
SEQUENCE No. (e.g., 1, 2, 3, etc.); […] (e.g., Cells, Incubation, Reagent, etc.); VALUE; DESCRIPTION.
1; Media; 2uL; white, solid-bottom Corning assay plate.
2; Compounds; 23nL; Echo acoustic dispenser.
3; Cell; 5uL; 500 cells per well.
4: Incubation; 72hr; 37 C, 5% CO2, 95% humidity.
5; Reagent; 3uL; CellTiter-Glo reagent (Promega).
6; Incubation; 10min; room temperature.
7; Detection; Luminescence; ViewLux plate reader (PerkinElmer).
NOTES (numbers refer to Sequence numbers above
1. Quantitative high-throughput screening (qHTS) of small molecule compounds was conducted on naive SYKi MV4-11 cell line.
2. Twenty-three nanoliter of small molecule compounds were added to each assay plates using the Echo acoustic dispenser (Beckman Coulter).
3. Cells were seeded into the assay plates at a final density of 500 cells in 5uL of media per well using the Multi-drop Combi dispenser.
4. Plates were covered with stainless steel gasketed lids and incubated for 72 hours at standard cell culture conditions.
5. Viability was assessed by adding 3uL of CellTiter-Glo detection reagent (Promega).
6. Plates were covered with gasket lids and incubated for 10 minutes at room temperature.
7. Luminescence was measured on a ViewLux plate reader (PerkinElmer).
Potency means the concentration at half of the fitted maximal effect.

SMILES	viability (% of control)	Potency
c1ccc2c(c1)sc1ccccc12	87.3%	
COC[C@]12CN(C)C3C4[C@H](OC)[C@H]1C3(C(OC)C[C@H]2O)[C@H]1C[C@@]2(O)[C@H](OC(=O)c3ccccc3)[C@@H]1[C@]4(O)[C@@H](O)[C@@H]2OC (stereo not given in full)	82.1%	
Cc1nnc2n1-c1sc(CCc3ccc(CC(C)C)cc3)cc1C(c1ccccc1Cl)=NC2C (stereo not given)		5800 nM (active)
O=C1c2ccccc2C(=O)c2ccccc21	88.1% [at 17.3 µM]	
CCC1C2CC3C4N(C)c5ccccc5C45CC(C2C5O)N3C1O (stereo not given)	4.21%	
C/C=C(\C)C(=O)OC1CC2C(C)(C)OC(=O)CC(OC(C)=O)C2(C)C2CC(OC(=O)C(C)C)C3(C)C(c4ccoc4)CC4OC43C12C (stereo not given)	63.9% [at 17.3 µM]	
CC(C)NCC(O)c1ccc(N)c(C#N)c1 (stereo not given)	60.3%	
C[C@H]1CCC/C=C/C2C[C@H](O)C[C@H]2[C@H](O)/C=C/C(=O)O1 (stereo not given in full)		184 nM (active) and 148 nM (active)
CCCCCCCCCC(CC)c1ccc(S(=O)(=O)O)cc1 (stereo not given)		7700 nM (active)
Cc1cn(C[C@H](N)C(=O)O)c(=O)n(Cc2cc(-c3ccccc3)sc2C(=O)O)c1=O	95.4%	
C[C@@H]1O[C@@H](O[C@H]2C[C@@H](O)[C@]3(CO)[C@H]4[C@H](O)C[C@]5(C)[C@@H](C6=CC(=O)OC6)CC[C@]5(O)[C@@H]4CC[C@]3(O)C2)[C@H](O)[C@H](O)[C@H]1O		119 nM (active) and 79.6 nM (active) and 46.8 nM (active)
CCOP(=O)(OCC)Oc1ccc2c(C)cc(=O)oc2c1	72.5%	
COc1nn(CSP(=S)(OC)OC)c(=O)s1		38600 nM (active)
Cn1c(COP(=O)(NCCBr)NCCBr)cnc1[N+](=O)[O-]		10500 nM (active)
C1CN2CCC1CC2	83.9%	
CC(C)NC(C)C	78%	
CN(C)[C@@H]1C(=O)C(C(N)=O)=C(O)[C@@]2(O)C(=O)C3=C(O)c4c(O)ccc(Cl)c4[C@@](C)(O)C3C[C@@H]12 (stereo not given in full)	70%	
O=C1CC[C@@]2(O)[C@H]3Cc4ccc(O)c5c4[C@@]2(CCN3CC2CC2)[C@H]1O5		inactive
Cc1c(Cl)c(OCC(=O)N2CCN(C)CC2)nc2sc(C(=O)NC3CC3)c(N)c12	60.6%	
CC[C@@H]1C[C@H]2CC[C@H](O2)[C@H](C)C(=O)O[C@@H](C)C[C@@H]2CC[C@@H](O2)[C@@H](C)C(=O)O[C@H](C)C[C@H]2CC[C@H](O2)[C@H](C)C(=O)O[C@@H](C)C[C@@H]2CC[C@@H](O2)[C@@H](C)C(=O)O1		34.3 nM (active)

SMILES	viability (% of control)	Potency
CC1(C)CC[C@]2(NC(=O)C(C)(F)F)CC[C@]3(C)[C@H](C(=O)C=C4[C@@]5(C)C=C(C#N)C(=O)C(C)(C)[C@@H]5CC[C@]43C)[C@@H]2C1		3320 nM (active)
CO[C@H]1C[C@H](O[C@H]2CC[C@]3(C=O)[C@H]4CC[C@]5(C)[C@@H](C6=CC(=O)OC6)CC[C@]5(O)[C@@H]4CC[C@]3(O)C2)O[C@H](C)[C@H]1O		63.2 nM (active)
CN(C)NC(=O)CCC(=O)O	82.3%	
ClCc1cccc(Cl)c1	95.9%	
CC(C)(C)NC[C@H](O)c1ccc(O)cc1Cl	77.7%	
CN(C)c1cc2c(cc1Sc1nc3c(N)nccc3n1CCNCC(C)(C)C)OCO2		186 nM (active)
COC(C)(C)CCCC(C)C/C=C/C(C)=C/C(=O)OC(C)C (stereo not given)	99.4%	
C[C@@H](C1CC[C@@]2(O)C3=CC(=O)[C@@H]4C[C@@H](O)[C@@H](O)C[C@]4(C)[C@H]3CC[C@]12C)[C@H](O)CCC(C)(C)O (stereo not given in full)	69.5%	
C=C(C)[C@@H]1[C@H]2OC(=O)[C@H]1[C@]1(O)C[C@H]3O[C@]34C(=O)O[C@H]2[C@]14C	80.9%	
CC(=O)OC[C@H]1O[C@@H]([S-])[C@H](OC(C)=O)[C@@H](OC(C)=O)[C@@H]1OC(C)=O.CC[PH+](CC)CC.[Au]		209 nM (active)
COP(=O)(OC)C(O)C(Cl)(Cl)Cl (stereo not given)	93.9%	
O=C1Nc2ccc3ncsc3c2/C1=C/c1cnc[nH]1		82 nM (active)
C=C(C)C(=O)O[C@H]1[C@@H]2[C@H](C)C(=O)O[C@@H]2C[C@@H](C)[C@@H]2C=CC(=O)[C@]21C		1430 nM (active)
CSCC[C@@H](NC(=O)[C@@H](Cc1ccccc1)NC(=O)CNC(=O)CNC(=O)[C@@H](N)Cc1ccc(O)cc1)C(=O)O	85.1%	
Cc1sc2c(c1C)C(c1ccc(Cl)cc1)=N[C@@H](CC(N)=O)c1nnc(C)n1-2		83.3 nM (active)
Cc1ncsc1CCCl	78.5%	
C[C@]12CC[C@H]3[C@@H](CCC4=C/C(=N/OCC(=O)O)CC[C@@]43C)[C@@H]1CC[C@@H]2O	86.4%	
CC1(C)C(C=C(Cl)Cl)C1C(=O)OC(C#N)c1cccc(Oc2ccccc2)c1 (stereo not given)		2660 nM (active)
CC(C)(O)/C=C/C(=O)[C@](C)(O)[C@H]1[C@H](O)C[C@@]2(C)[C@@H]3CC=C4[C@@H](C=C(O)C(=O)C4(C)C)[C@]3(C)C(=O)C[C@]12C		59.6 nM (active)
C[C@@H]1CN(Cc2ccc(F)cc2)CCN1C(=O)COc1ccc(Cl)cc1NC(N)=O		934 nM (active)
